About 8,800 targets were measured; listed, in parts, are those with a hit and a random draw of the rest. About 0.5% of all pairs of compound and target were hits. Unmarked numbers belong to inactive results.
How the values were obtained:
Assay in all cases: log2 fold change, soluble protein after heating vs DMSO (PISA); higher = thermal stabilisation; K562 lysate, 10 uM; active = over 0.2 and 3.5 SD of the protein, either way, in both replicates (recomputed)
[1] = compound: CS(=O)(=O)CCNCc1ccc(-c2ccc3ncnc(Nc4ccc(OCc5cccc(F)c5)c(Cl)c4)c3c2)o1 [lapatinib]
Method in brief: (§1)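 Soluble protein was defined as the supernatant remaining after 21,000xg for 90 min, following pooling of heated aliquots and adjustment to 0.5% NP-40 at 4°C. Before that, crude K562 extract at 1 mg/mL protein in PBS pH 7.4 with 1 mM MgCl2 was treated with 10 μM compound for 30 min and heated for 3 min across 48°C-58°C. Quantification used TMTpro 16plex LC-MS/MS with channel sums equalised, and values are log-two fold changes in thermal stability relative to solvent controls from duplicates.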

[2] = compound: CS(=O)(=O)N1CCN(Cc2cc3nc(-c4cccc5[nH]ncc45)nc(N4CCOCC4)c3s2)CC1 [pictilisib]
Method in brief: as §1

[3] = compound: C[C@@H](Oc1cc(-c2cnn(C3CCNCC3)c2)cnc1N)c1c(Cl)ccc(F)c1Cl [crizotinib]
Method in brief: as §1

[4] = compound: C[C@H](C1=CC=C(C=C1)C(=O)NC2=C3C=CNC3=NC=C2)N
Method in brief: as §1

[5] = compound: C[C@H](Nc1ncnc2nc[nH]c12)c1cc2cccc(Cl)c2c(=O)n1-c1ccccc1 [duvelisib]
Method in brief: as §1

[6] = compound: Cc1cc(Nc2cc(CN3CCOCC3)c3nc(C)c(Cc4ccc(Cl)cc4F)n3n2)n[nH]1 [gandotinib]
Method in brief: as §1

[7] = compound: Cc1cc(Nc2cc(N3CCN(C)CC3)nc(Sc3ccc(NC(=O)C4CC4)cc3)n2)n[nH]1 [tozasertib]
Method in brief: as §1

[8] = compound: Cc1ccc(-n2nc(C(C)(C)C)cc2NC(=O)Nc2ccc(OCCN3CCOCC3)c3ccccc23)cc1 [doramapimod]
Method in brief: as §1

[9] = compound: Cc1ccc(NC(=O)c2ccc(CN3CC[C@H](N(C)C)C3)c(C(F)(F)F)c2)cc1Nc1nccc(-c2cncnc2)n1 [bafetinib]
Method in brief: as §1

[10] = compound: Cc1cccc(CC(=O)N2CCc3c2ccc(-c2cn(C)c4ncnc(N)c24)c3F)n1
Method in brief: as §1

[11] = compound: Cc1cn(-c2cc(NC(=O)c3ccc(C)c(Nc4nccc(-c5cccnc5)n4)c3)cc(C(F)(F)F)c2)cn1 [nilotinib]
Method in brief: as §1

[12] = compound: Cc1nc(Nc2n[nH]c3c2CN(C(=O)N[C@H](CN(C)C)c2ccccc2)C3(C)C)c2sccc2n1
Method in brief: as §1

[13] = compound: Cc1nc(Nc2ncc(C(=O)Nc3c(C)cccc3Cl)s2)cc(N2CCN(CCO)CC2)n1 [dasatinib]
Method in brief: as §1

[14] = compound: Cc1ncc(-c2ccnc(Nc3ccc(S(C)(=O)=O)cc3)n2)n1C(C)C
Method in brief: as §1

[15] = compound: Cn1cc(-c2ccc3c(c2)CCN3C(=O)Cc2cccc(C(F)(F)F)c2)c2c(N)ncnc21
Method in brief: as §1

[16] = compound: Cn1cc(CNCC2CCN(c3ncc(C(=O)NO)cn3)CC2)c2ccccc21 [quisinostat]
Method in brief: as §1

[17] = compound: Cn1cncc1[C@@](N)(c1ccc(Cl)cc1)c1ccc2c(c1)c(-c1cccc(Cl)c1)cc(=O)n2C [tipifarnib]
Method in brief: as §1

[18] = compound: NC(=O)Nc1cc(-c2cccc(F)c2)sc1C(=O)N[C@H]1CCCNC1
Method in brief: as §1

[19] = compound: NC(=O)c1cnc(N[C@@H]2CCCC[C@@H]2N)nc1Nc1cccc(-n2nccn2)c1
Method in brief: as §1

[20] = compound: NC1(c2ccc(-c3nc4ccn5c(=O)[nH]nc5c4cc3-c3ccccc3)cc2)CCC1
Method in brief: as §1

Chain of UniProt Q9P253 (Q9P253 whole entry, looked up): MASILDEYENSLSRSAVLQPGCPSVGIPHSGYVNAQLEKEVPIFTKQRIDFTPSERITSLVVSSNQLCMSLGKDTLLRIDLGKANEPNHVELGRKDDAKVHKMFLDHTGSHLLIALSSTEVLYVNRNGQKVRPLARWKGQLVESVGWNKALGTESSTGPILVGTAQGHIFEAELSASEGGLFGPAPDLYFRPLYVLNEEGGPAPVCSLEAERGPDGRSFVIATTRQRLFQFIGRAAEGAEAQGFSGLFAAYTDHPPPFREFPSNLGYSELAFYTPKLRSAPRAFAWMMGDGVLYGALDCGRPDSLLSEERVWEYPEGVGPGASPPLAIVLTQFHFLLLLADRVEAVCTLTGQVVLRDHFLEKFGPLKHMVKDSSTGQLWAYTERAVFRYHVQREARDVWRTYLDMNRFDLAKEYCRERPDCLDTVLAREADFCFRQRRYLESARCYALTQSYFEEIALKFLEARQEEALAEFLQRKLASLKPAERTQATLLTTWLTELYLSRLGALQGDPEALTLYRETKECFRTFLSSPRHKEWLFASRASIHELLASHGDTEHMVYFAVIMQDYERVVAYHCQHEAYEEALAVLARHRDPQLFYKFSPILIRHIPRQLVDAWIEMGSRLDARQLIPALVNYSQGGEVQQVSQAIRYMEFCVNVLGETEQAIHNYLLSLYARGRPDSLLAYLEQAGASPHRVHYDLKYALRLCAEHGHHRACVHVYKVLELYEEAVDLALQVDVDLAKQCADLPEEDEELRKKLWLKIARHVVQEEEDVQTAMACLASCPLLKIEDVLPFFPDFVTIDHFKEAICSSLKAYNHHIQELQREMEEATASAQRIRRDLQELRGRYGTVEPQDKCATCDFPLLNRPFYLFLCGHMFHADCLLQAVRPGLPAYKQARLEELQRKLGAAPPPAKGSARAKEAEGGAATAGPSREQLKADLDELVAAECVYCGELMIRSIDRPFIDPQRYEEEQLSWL
Chain of UniProt Q9NQZ2 (Q9NQZ2 whole entry, looked up): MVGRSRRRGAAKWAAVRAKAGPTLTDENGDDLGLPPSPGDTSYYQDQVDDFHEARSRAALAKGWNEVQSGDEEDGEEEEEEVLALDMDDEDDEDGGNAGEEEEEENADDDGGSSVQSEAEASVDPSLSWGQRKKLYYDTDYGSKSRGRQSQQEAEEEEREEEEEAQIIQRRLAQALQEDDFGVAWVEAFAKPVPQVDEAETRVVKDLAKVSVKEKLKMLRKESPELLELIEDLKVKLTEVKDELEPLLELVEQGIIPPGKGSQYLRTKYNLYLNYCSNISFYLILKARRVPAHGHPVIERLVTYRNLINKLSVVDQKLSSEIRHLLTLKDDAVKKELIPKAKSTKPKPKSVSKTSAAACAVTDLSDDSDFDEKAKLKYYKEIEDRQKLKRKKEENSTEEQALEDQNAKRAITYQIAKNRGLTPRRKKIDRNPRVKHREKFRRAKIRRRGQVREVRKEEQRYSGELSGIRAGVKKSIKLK
Chain of UniProt Q9NNW5 (Q9NNW5 whole entry, looked up): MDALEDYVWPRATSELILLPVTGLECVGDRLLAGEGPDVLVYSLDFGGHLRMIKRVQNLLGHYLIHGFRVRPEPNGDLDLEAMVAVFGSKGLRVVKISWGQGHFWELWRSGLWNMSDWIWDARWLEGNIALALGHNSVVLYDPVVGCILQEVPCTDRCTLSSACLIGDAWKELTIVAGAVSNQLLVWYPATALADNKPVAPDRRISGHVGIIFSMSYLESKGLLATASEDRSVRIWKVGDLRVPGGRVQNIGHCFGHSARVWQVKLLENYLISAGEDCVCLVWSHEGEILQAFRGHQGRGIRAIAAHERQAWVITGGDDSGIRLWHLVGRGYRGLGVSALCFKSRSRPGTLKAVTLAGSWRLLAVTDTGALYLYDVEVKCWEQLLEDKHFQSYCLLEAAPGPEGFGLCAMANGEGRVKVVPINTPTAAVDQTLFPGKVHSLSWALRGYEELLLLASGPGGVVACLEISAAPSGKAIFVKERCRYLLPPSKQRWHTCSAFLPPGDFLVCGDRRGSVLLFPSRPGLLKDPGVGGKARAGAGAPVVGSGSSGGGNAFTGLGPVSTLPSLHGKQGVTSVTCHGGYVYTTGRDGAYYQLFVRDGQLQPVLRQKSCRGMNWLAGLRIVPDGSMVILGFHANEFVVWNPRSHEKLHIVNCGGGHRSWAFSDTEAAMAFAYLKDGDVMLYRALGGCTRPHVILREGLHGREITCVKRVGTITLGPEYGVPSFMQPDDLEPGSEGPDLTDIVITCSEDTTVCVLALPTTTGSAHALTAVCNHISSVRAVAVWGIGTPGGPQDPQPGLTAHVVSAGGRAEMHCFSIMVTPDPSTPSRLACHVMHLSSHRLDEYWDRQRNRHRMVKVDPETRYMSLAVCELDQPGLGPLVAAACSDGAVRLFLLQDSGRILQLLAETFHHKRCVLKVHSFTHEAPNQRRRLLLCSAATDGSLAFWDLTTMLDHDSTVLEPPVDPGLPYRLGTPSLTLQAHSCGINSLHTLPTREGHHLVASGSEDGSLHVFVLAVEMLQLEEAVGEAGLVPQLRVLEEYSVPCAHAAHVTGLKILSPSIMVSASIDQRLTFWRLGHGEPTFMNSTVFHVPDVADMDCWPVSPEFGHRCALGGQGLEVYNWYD
Chain of UniProt Q9UN37 (Q9UN37 whole entry, looked up): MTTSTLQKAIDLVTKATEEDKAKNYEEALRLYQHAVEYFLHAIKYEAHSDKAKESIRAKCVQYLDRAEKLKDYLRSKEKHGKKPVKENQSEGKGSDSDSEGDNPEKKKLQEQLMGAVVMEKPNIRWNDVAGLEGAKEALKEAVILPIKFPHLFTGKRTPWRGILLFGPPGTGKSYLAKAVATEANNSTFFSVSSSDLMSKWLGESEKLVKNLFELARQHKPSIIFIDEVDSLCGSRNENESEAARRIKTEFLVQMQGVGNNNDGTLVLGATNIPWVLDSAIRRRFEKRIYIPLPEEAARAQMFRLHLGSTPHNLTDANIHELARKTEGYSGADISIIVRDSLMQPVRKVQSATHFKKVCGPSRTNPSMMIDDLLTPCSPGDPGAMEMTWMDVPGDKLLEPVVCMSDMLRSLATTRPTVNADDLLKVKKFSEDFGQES
Chain of UniProt Q86U90 (Q86U90 whole entry, looked up): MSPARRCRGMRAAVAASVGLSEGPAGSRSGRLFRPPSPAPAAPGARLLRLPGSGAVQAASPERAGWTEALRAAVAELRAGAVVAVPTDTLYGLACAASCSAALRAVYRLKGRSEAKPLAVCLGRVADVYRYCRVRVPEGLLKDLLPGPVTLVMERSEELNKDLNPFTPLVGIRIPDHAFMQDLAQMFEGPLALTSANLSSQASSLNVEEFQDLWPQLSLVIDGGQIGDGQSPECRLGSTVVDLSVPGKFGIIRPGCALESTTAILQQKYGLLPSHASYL
Chain of UniProt Q7Z3J2 (Q7Z3J2 whole entry, looked up): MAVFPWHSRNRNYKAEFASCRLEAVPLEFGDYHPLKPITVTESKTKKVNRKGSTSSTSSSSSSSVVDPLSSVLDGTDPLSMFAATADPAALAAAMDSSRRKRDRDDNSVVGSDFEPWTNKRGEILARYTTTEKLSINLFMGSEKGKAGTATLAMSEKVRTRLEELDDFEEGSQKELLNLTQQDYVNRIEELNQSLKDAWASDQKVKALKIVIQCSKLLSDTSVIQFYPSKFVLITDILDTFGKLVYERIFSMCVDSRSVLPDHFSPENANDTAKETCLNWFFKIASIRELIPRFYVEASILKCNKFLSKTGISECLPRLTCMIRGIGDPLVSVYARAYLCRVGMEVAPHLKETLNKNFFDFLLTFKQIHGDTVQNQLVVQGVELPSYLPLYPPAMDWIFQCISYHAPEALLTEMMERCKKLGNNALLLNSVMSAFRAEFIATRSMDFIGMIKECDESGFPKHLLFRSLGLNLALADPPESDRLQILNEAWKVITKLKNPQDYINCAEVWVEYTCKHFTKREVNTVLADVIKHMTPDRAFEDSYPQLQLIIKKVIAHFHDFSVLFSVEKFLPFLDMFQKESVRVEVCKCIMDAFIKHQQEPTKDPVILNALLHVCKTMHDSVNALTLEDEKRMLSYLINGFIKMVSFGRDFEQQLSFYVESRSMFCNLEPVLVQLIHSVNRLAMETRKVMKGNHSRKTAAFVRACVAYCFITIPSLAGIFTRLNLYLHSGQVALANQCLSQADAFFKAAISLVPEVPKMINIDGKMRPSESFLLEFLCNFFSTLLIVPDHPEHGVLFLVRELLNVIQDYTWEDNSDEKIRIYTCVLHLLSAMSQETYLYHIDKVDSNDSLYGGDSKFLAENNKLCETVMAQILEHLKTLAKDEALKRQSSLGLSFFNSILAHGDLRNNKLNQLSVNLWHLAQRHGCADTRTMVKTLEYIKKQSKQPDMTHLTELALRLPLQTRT
Chain of UniProt Q96S55 (Q96S55 whole entry, looked up): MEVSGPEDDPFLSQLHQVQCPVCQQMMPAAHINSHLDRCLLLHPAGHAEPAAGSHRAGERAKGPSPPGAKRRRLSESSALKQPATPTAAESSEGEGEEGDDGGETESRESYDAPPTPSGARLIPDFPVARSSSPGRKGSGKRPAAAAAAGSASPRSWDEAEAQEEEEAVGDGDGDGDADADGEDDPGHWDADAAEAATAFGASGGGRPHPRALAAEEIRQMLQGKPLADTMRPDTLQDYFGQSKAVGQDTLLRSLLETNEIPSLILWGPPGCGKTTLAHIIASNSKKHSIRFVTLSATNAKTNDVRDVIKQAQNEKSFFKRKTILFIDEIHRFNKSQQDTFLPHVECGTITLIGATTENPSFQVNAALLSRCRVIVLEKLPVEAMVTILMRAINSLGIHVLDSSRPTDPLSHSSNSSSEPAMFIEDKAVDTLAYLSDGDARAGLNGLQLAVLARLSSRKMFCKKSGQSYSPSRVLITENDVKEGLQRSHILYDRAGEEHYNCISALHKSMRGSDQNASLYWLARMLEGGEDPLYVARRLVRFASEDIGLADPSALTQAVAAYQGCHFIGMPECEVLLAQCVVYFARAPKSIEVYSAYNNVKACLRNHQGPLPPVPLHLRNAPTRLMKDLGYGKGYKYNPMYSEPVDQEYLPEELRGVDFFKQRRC

Row | Target | log2 fold change [1] | log2 fold change [2] | log2 fold change [3] | log2 fold change [4] | log2 fold change [5] | log2 fold change [6] | log2 fold change [7] | log2 fold change [8] | log2 fold change [9] | log2 fold change [10] | log2 fold change [11] | log2 fold change [12] | log2 fold change [13] | log2 fold change [14] | log2 fold change [15] | log2 fold change [16] | log2 fold change [17] | log2 fold change [18] | log2 fold change [19] | log2 fold change [20]
1 | WDR41 (UniProt Q9HAD4) | 0.013 | 0.099 | 0.022 | -0.037 | -0.026 | 0.149 | -0.069 | 0.241 (active) | -0.065 | 0.126 | -0.012 | -0.023 | 0.028 | -0.011 | 0.005 | -0.036 | -0.077 | -0.009 | -0.032 | -0.017
2 | UTP3 (UniProt Q9NQZ2) | 0.002 | -0.031 | -0.094 | -0.008 | 0.031 | -0.007 | -0.027 | 0.066 | -0.061 | 0.029 | -0.106 | 0.008 | -0.048 | -0.054 | -0.023 | 0.014 | 0.051 | 0.065 | 0.002 | 0
3 | ZFPM1 (UniProt Q8IX07) | -0.003 | -0.008 | -0.135 | 0.009 | 0.001 | -0.079 | -0.118 | 0.023 | -0.077 | -0.018 | 0.036 | -0.075 | -0.087 | 0.042 | 0.095 | -0.189 | 0.044 | 0.034 | -0.082 | -0.018
4 | WDR6 (UniProt Q9NNW5) | -0.023 | -0.03 | -0.049 | -0.05 | -0.005 | -0.007 | -0.013 | -0.007 | -0.022 | 0.024 | -0.017 | 0.002 | -0.018 | -0.003 | 0.026 | -0.075 | 0.036 | 0.033 | 0.006 | -0.032
5 | YRDC (UniProt Q86U90) | -0.028 | -0.038 | -0.047 | -0.039 | 0.018 | 0.055 | 0.027 | 0.035 | 0.022 | 0.01 | 0 | 0.021 | 0.022 | 0.018 | -0.019 | -0.019 | 0.008 | -0.004 | 0.01 | -0.003
6 | ZHX1 (UniProt Q9UKY1) | 0.014 | 0.003 | 0.018 | -0.57 (active) | 0.038 | 0.475 (active) | -0.09 | -0.013 | -0.08 | 0.431 (active) | 0.011 | -0.012 | 0 | 0.06 | -0.096 | -0.035 | 0.007 | 0.039 | -0.047 | -0.011
7 | ZMYM1 (UniProt Q5SVZ6) | 0.101 | -0.037 | -0.008 | -0.25 (active) | -0.04 | 0.226 | -0.021 | 0 | -0.097 | 0.284 (active) | 0.023 | -0.036 | 0.006 | -0.019 | 0.007 | -0.08 | -0.012 | 0.03 | 0.003 | 0.028
8 | VPS4A (UniProt Q9UN37) | 0.003 | -0.034 | -0.034 | -0.042 | -0.012 | -0.066 | 0.007 | 0.038 | 0.004 | 0.056 | -0.011 | 0.008 | -0.075 | 0.002 | 0.056 | -0.027 | 0.023 | 0.019 | 0.004 | -0.011
9 | WDR36 (UniProt Q8NI36) | 0.013 | -0.008 | -0.02 | 0.024 | 0.016 | -0.097 | 0.017 | 0.061 | 0.005 | -0.004 | 0.003 | -0.015 | 0.012 | 0.002 | 0.025 | -0.014 | -0.002 | 0.03 | -0.004 | -0.01
10 | YTHDC2 (UniProt Q9H6S0) | -0.029 | -0.007 | -0.042 | 0.023 | 0.032 | -0.013 | -0.03 | 0.007 | -0.022 | -0.066 | 0.006 | -0.001 | -0.043 | 0.03 | 0.03 | -0.046 | 0.022 | 0.06 | -0.007 | -0.054
11 | YLPM1 (UniProt P49750) | 0.031 | -0.019 | 0.064 | 0.147 | 0.009 | -0.067 | 0.017 | -0.042 | -0.09 | -0.054 | -0.023 | -0.192 | 0.018 | -0.384 (active) | 0.021 | -0.015 | -0.011 | 0.033 | 0.041 | -0.013
12 | XAB2 (UniProt Q9HCS7) | -0.02 | -0.051 | -0.096 | 0.025 | 0.038 | -0.055 | -0.073 | 0.01 | 0.065 | 0.028 | 0.032 | -0.002 | -0.051 | 0.048 | 0.017 | 0.106 | -0.046 | 0.046 | -0.025 | -0.01
13 | WRNIP1 (UniProt Q96S55) | -0.021 | -0.043 | 0 | 0.054 | 0.012 | -0.047 | 0.022 | 0.001 | -0.043 | 0.045 | -0.008 | 0.002 | -0.018 | -0.05 | 0.066 | -0.035 | -0.02 | 0.053 | -0.008 | -0.001
14 | ZMAT2 (UniProt Q96NC0) | 0.006 | 0.003 | -0.005 | 0.02 | -0.034 | -0.035 | -0.028 | 0.042 | 0.053 | -0.043 | -0.014 | 0.037 | 0.022 | 0.027 | 0.033 | -0.066 | -0.013 | -0.044 | 0.002 | -0.03
15 | VPS18 (UniProt Q9P253) | 0.009 | -0.017 | -0.049 | -0.056 | -0.04 | -0.032 | -0.003 | -0.004 | -0.06 | 0.047 | -0.013 | -0.029 | -0.016 | 0.003 | -0.005 | -0.018 | -0.05 | 0.029 | 0.01 | -0.019
16 | VPS35L (UniProt Q7Z3J2) | -0.016 | -0.003 | -0.028 | -0.025 | 0.02 | -0.029 | 0.026 | 0.02 | -0.052 | 0.065 | -0.019 | -0.006 | -0.088 | 0.022 | 0.008 | -0.046 | 0.03 | 0.043 | 0.001 | -0.044

Reference: the supplement of paper PMC10849652
